# Most compounds without a hit are left out; they make up all but 2.4% or so of the library.
# POLK inh: DNA polymerase kappa (human) inhibition | hit rate 0.53% among 400,000 | Potency, µM (titrated, usually from 107 µM), without a hit: top-dose activity, negative = inhibition, most hits filed as inhibitors | purified Pol kappa, fluorescent DNA synthesis assay, 10 min | Q9UBT6; note: % is set by controls: 0 for no effect and ±100 for the full control effect
#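 Kinetic fluorescence readout at 0 and 10 min followed reaction start with substrate at 50 nM final. Beforehand, enzyme (10 nM Pol kappa) stood 15 min with compound at room temperature; buffer-only wells were negative controls.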
# FEN1 inhibitor: blocks human flap endonuclease 1; Potency, µM (titrated, usually from 114 µM), for the others: top-dose activity change, negative = inhibition, actives largely listed as inhibitors; P39748; hit rate 0.35% among 390,000; Recombinant FEN1 flap cleavage, fluorescence, 15 min; AID 588795; note: % is set by controls: 0 for no effect and ±100 for the full control effect; nearly all actives have a fitted effect of over 65% in size
#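 Potency values derive from four-parameter Hill fits of normalized qHTS data. The reaction used 10 nM FEN1 preincubated 15 min at room temperature with compound, then 50 nM DNA substrate, read at 0 and 15 min.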
# WRN inhibitor: inhibitors of human WRN helicase; Q14191; WRN helicase unwinding, fluorescent forked duplex, kinetic; Potency, µM (series often up to 114 µM), for the others: top-dose activity change, negative = inhibition, actives largely listed as inhibitors; hit rate 0.46% among 360,000; note: % is set by controls: 0 for no effect and ±100 for the full control effect; nearly all actives have a fitted effect of over 55% in size
#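 Primary qHTS, 1536-well format. 20 nM WRN + compound, 15 min RT; start with 100 nM forked fluorophore/quencher duplex, 2 mM ATP (final); kinetic read ex 525/em 598 nm.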
# POLH inh: inhibitors of human DNA polymerase eta | Potency, µM (series often up to 114 µM), inactives show at the top dose activity change, negative = inhibition, hits mostly inhibitors | hit rate 1.2% among 390,000 | recombinant Pol eta, fluorescent DNA replication assay | Q9Y253 | AID 588591; note: % is set by controls: 0 for no effect and ±100 for the full control effect
#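 Pol eta (10 nM) was preincubated with compounds for 15 min at room temperature, after which fluorescent replication substrate (50 nM final) was added to start the reaction. Fluorescence was read kinetically at 0 and 10 min.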
# Pol iota inh: blocks human DNA polymerase iota activity; Pol iota fluorescent replication assay, 10 min; Q9UNA4; hit rate 1% among 390,000; Potency, µM (doses to about 115 µM), inactives show at the highest dose activity, negative = inhibition, most hits filed as inhibitors
# Target sequence (Q9UNA4 whole entry, looked up): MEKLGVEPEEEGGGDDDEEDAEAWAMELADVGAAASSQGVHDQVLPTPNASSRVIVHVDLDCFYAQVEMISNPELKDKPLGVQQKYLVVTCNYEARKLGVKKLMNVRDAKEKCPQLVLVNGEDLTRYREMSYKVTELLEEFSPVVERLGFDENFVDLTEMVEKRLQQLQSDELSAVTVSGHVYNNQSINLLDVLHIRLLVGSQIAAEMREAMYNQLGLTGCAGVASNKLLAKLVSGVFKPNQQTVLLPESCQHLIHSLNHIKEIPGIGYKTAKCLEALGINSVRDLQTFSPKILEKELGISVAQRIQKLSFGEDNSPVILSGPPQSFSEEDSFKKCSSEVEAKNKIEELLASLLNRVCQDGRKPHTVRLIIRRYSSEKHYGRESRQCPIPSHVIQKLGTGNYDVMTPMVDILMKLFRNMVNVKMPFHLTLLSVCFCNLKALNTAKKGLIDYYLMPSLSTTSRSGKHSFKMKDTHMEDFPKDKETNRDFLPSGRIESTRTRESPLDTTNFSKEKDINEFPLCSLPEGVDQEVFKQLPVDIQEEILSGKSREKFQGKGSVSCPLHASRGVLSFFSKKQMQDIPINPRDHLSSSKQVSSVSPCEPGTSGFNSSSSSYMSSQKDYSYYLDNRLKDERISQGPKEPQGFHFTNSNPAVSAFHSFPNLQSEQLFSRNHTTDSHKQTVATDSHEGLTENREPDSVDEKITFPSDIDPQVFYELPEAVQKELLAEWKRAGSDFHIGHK
#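 Fluorescent replication assay read twice, at 0 min and 10 min after adding 50 nM (final) substrate. Enzyme (10 nM) and compounds were first incubated 15 min at room temperature; enzyme-free buffer wells were negative controls.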
# Pol beta inh: DNA polymerase beta (human) inhibition. P06746. Pol beta primer extension/strand displacement, fluorescence kinetic. Potency, µM (top dose mostly 114 µM), for inactives: at the highest dose activity change, negative = inhibition, usual class: inhibitors. hit rate 1.3% among 340,000. AID 485314; note: % is set by controls: 0 for no effect and ±100 for the full control effect
#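 Curves were derived by four-parameter Hill fits of normalized qHTS data. The kinetic fluorescent primer-extension read was taken at 0 and 10 min after 50 nM substrate, following a 15 min room-temperature preincubation of 10 nM enzyme with compounds.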
# * hit, by the source's call; ? = inconclusive; / = not tested or not shown; [ ] = another dose, or the depositor's remark. Calls come from the whole dose curve; as a rule, active = well fitted curve in the direction sought with a large enough effect; inconclusive = small, poorly fitted or top-dose-only effect, or another doubt; inactive = no such curve, though single readings can be large; an effect the other way counts as inactive or inconclusive. Potency is the fitted concentration of half-maximal effect.
SMILES,POLK inh,FEN1 inhibitor,WRN inhibitor,POLH inh,Pol iota inh,Pol beta inh
c1coc(CNc2nc(-c3cccs3)cs2)c1,-8.2%,-9.4%,-9.1%,-21.5%,173.0%,20µM*
CCc1ccc(C(=O)Cn2ncc(Cl)c(Cl)c2=O)cc1,-17.2%,-3.3%,-9.9%[11.6 µM],?,?,50.1µM*
COc1ccc(CCN(C)C(=O)COC(=O)/C=C/c2ccc(C)o2)cc1OC,?,0.6%,-15.2%,?,50.1µM*,/
COc1cccc(/C(O)=C/c2nc3ccc(C(=O)NCCc4cccc(C)c4)cc3[nH]c2=O)c1,-9.5%,-0.6%,70.8µM*,-17.6%,13.7%,-1.9%
Cc1cc(NCCCCCCCNc2cc(C)nc3cc([N+](=O)[O-])ccc23)c2ccc([N+](=O)[O-])cc2n1,-22.3%,44.7µM*,?,?,25.0%,/
Cc1sc2ncn(CC(=O)NCc3ccco3)c(=O)c2c1-c1ccc(F)cc1,-13.9%,7.1%,-16.5%,79.4µM*,30.3%,?
CCCCCNC(=O)c1ccc2c(=O)n(CCOC)c(=O)[nH]c2c1,-2.7%,5.5%,7.7%,-17.3%,20.0%,-1.0%
COc1cc(C2CC(=O)c3c(O)cc(O)cc3O2)ccc1O (stereo unspecified),10.5%,-6.9%,3.4%,-23.6%,24.0%,?
CCOC(=O)C1=C(C)Nc2ccccc2N/C1=N\S(=O)(=O)c1cc(C(=O)O)ccc1Cl,-22.1%,11.2%,-6.2%[11.6 µM],35.5µM*,?,/
O=c1cc(CSc2nnc(COc3ccccc3Cl)o2)nc2sccn12,-1.0%,-1.4%,-2.0%,11.2%,-7.6%,35.5µM*
Cn1c(CNC(=O)CSc2nc(-c3cccc(Cl)c3)nc3cc(=O)[nH]n23)nc2ccccc21,-28.2%,5.8%,/,-11.0%,?,?
CN(C)c1ccc(/C=C2\CCC/C(=C\c3ccccc3)C2=O)cc1,0.7%,-20.1%,50.1µM*,?,?,0.5%
C=Cc1ccc(Cn2nc(-c3ccc(C)c(S(=O)(=O)N(CC)CC)c3)ccc2=O)cc1,-2.2%,0.2%,/,-16.8%,13.4%,-0.9%
CC1(C)CC(=O)c2c(oc3ccc(NS(=O)(=O)c4cccc5cccnc45)cc23)C1,-6.9%,1.5%,-4.3%,-11.7%,-13.2%,-0.3%
Cc1ccc(-c2ccc(CCC(=O)O)n2-c2ccc(C)c(Cl)c2)cc1,-0.3%,8.4%,/,5.6%,15.6%,?
Cc1cc(Oc2nc3ccccn3c(=O)c2/C=C(\C#N)c2nc3ccccc3s2)ccc1Cl,-13.0%,-19.0%,/,-17.2%,-8.7%,-2.3%
Cc1ccccc1C(=O)Nc1nnc(SCc2cc(=O)c3c(C)ccc(C)c3[nH]2)s1,-15.0%[60.1 µM],10.8%,/,-23.1%,-16.2%,2.4%
Cc1ccc2c(c1)Oc1ccc(NC(=O)CCl)cc1C(=O)N2,0.5%,9.7%,-3.7%,79.4µM*,-25.2%,13.6%
COc1cc2nc(N3CCN(C)CC3)nc(NC3CCN(C)CC3)c2cc1OC,-10.8%,?,/,/,-14.3%,/
Nc1nc(N)c2c(Oc3ccc(F)cc3)cccc2n1,-12.0%,7.5%,/,/,?,/
Nc1ccc2cccc(O)c2c1,79.4µM*,-11.3%,-27.3%,22.4µM*,12.6µM*,/
O=C(CCS(=O)(=O)c1cccs1)Nc1ccc(C(=O)Nc2ccccc2F)cc1,-22.7%,7.9%,/,-2.4%,42.0%,13.1%
CCOCCCNC(=O)C1CCCN(Cc2nc(-c3ccc(CC)cc3)oc2C)C1 (stereo unspecified),4.0%,-8.9%,/,-2.6%,13.2%,53.4%
O=C(Cn1nc(Cc2cccnc2)c2ccccc2c1=O)Nc1cccc(C(F)(F)F)c1,?,89.1µM*,/,-4.7%,?,11.6%
S=C=Nc1ccc(N=C=S)cc1,-5.7%[19.4 µM],/,/,/,/,/
SMILES,POLK inh,FEN1 inhibitor,WRN inhibitor,POLH inh,Pol iota inh,Pol beta inh
O=C(O)c1cc(-c2ccco2)[nH]n1,-3.3%,7.2%,-4.7%,?,-8.9%,28.2µM*
O=C(Nc1ccc(Cl)c([N+](=O)[O-])c1)c1cnccn1,?,-11.5%,-32.2%,22.4µM*,?,39.8µM*
O=C1C(=O)c2cccnc2-c2ncccc21,/,/,17.8µM*,/,/,/
CCCCCC(=O)Nc1cccc(C2=NOC3(C2)C[C@H](C(N)=O)N(C(=O)c2ccccc2C(=O)c2ccccc2)C3)c1 (stereo partly specified),-10.8%,-12.2%,-9.2%,-14.5%,3.7%,-0.1%
Cc1cccc(C(=O)N2CCc3cc(CNC(=O)CCc4ccccc4)ccc32)c1,-6.4%[60.1 µM],-16.0%,/,5.6%,3.7%,-2.9%
Cc1ccn2c(=O)nc(SCC(=O)Nc3cccc4ccccc34)nc2c1,-9.5%,6.0%,-2.5%[11.6 µM],79.4µM*,?,/
O=Cc1ccc(O)cc1O,-19.2%,3.1%,2.1%,-12.8%,21.9%,10.9%
COc1cc(NC(=O)CN2CCCN(Cc3cccc(F)c3)S2(=O)=O)cc(OC)c1,16.0%,8.1%,/,-18.3%,8.2%,-24.2%
Cc1cccnc1NC(=S)NC(=O)/C=C/c1ccco1,-38.4%,10.9%,-26.4%,?,?,-10.5%
CC(C)C(=O)Nc1nnc(SCc2cc(=O)n3ccccc3n2)s1,-14.2%[60.1 µM],12.4%,/,-5.4%,-20.5%,0.8%
CC1=NN(CCC#N)C(=O)/C1=C/c1ccc(N(C)C)cc1,8.7%,-7.3%,-7.4%,-18.0%,27.7%,-29.4%
CC(C)(C)c1ccc(S(=O)(=O)/N=C2\C=C(NS(=O)(=O)c3ccccc3)C(=O)c3ccccc32)cc1,-12.0%,?,?,79.4µM*,?,?
Cc1noc(C)c1C(=O)N1CCC2(CCCN(c3ccccn3)C2)CC1,1.2%[60.1 µM],/,/,/,/,/
CC1=C(C(=O)Nc2ccccc2C)C(c2cccnc2)n2nc(SCc3ccccc3)nc2N1 (stereo unspecified),-6.7%[60.1 µM],-0.6%,/,-5.7%,?,?
CC1(C)Cc2c(C#N)c(NCc3ccco3)nc(-c3ccco3)c2CO1,-44.7%,9.1%,-23.8%[57.1 µM],14.1µM*,?,?
CCC(C)[C@H](N)c1nnc(SCc2ccc(Cl)c(Cl)c2)o1 (stereo partly specified),-6.3%,1.5%,/,-2.7%,?,?
Cc1cc(C(=O)Nc2sc3c(c2C#N)CCC3)no1,-42.3%,7.7%,-1.6%[11.6 µM],79.4µM*,?,?
